The sample as a whole holds a higher share of hits than the screen did.
Pf Dd2 inh = Plasmodium falciparum Dd2 growth inhibition. P. falciparum Dd2 growth, SYBR Green, 72 h. Potency, µM (top dose mostly 28.9 µM), usual class: inhibitors. actives 4.3% (n = 120,000); active means well fitted inhibition curve with a large enough effect; further: nearly all actives have a fitted effect of over 65% in size
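Infected erythrocytes (Dd2, 0.3% parasitemia, 2.5% hematocrit final) are added to compound in RPMI-1640/Albumax II medium, grown 72 h at 37C in low oxygen, then lysed with saponin/Triton-X containing SYBR Green and read by fluorescence.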
Numbers stand for hits; 0 = inactive; [ ] = remark or other dose.

SMILES	Pf Dd2 inh
Fc1ccc(OC2CN(Cc3ccc(C(F)(F)F)cc3)C2)cc1F	0
Cc1ccc(NC(=O)Cn2c(-c3cccc(Cl)c3)nc(C)c(CCO)c2=O)cc1	0
Cc1cccc(NC(=O)Cn2nc3n(c2=O)CCCCC3)c1C	0
Cc1noc([C@@H]2CC(F)(F)CN2C(=O)CCc2c(C)noc2C)n1	0
COc1ccc(OCc2cc(C(=O)N3CCN(CC4CC4)CC3)n[nH]2)c(Cl)c1	0
CC(C)n1cnnc1-c1nn(C)c2c1CN(C(=O)Cc1c[nH]c3ccccc13)CC2	8.9µM
COc1ccc(N2CCN(c3nc(C(=O)NCc4ccc(C)cc4)cs3)CC2)cc1	0
O=C([C@@H]1C[C@H](Oc2cccnc2)CN1C(=O)COc1ccc(F)cc1)N1CCCC1	0
Cn1nccc1C(=O)N1C[C@@H]2CCCN3CCC[C@@H]([C@H]23)[C@H]1CCCC(=O)NCc1ccccc1	0
Cc1ccc(C(=O)NCc2nnc3cc(-c4nc(C(C)C)no4)ccn23)cc1F	0
COCCC(=O)N1CCCCCCNC(=O)CC1c1ccccc1 (stereo not drawn)	0
O=C(NC1CCCC1)c1ccc2nnc(-c3cncc(Cl)c3)n2c1	0
CCc1noc(CN2CCC3(CC2)CN(CCc2ccccc2)C(=O)O3)n1	0
COc1cccc(CNC(=O)C(c2ccc(F)cc2)N(C)C)c1OC (stereo not drawn)	0
CC(C)Cn1nc2n(c1=O)CCN(S(=O)(=O)c1cccc3cccnc13)CC2	0
O=C1CCN(C(=O)c2ccccc2)CCCC(C(=O)NCCN2CCc3ccccc3C2)CCN1 (stereo not drawn)	0
Cc1cccc(OCC(=O)Nc2c(C(=O)N3CCN(c4ccccc4F)CC3)oc3ccccc23)c1	0
COc1cc(C)c2c(c1C)C[C@H](C(C)C(=O)N1CCCCC1)CC2 (stereo partly drawn)	0
Cc1cc2nc3n(c(=O)c2n1CC(=O)Nc1cccc(C#N)c1)CCC3	0
Cc1nc(C2CCCN(C(=O)C3(C(N)=O)CC3)C2)cc(N2CCCC2)n1 (stereo not drawn)	0
CSCC(=O)N1C[C@@H](NC(=O)Nc2cccc(SC)c2)C[C@H]1C(=O)N[C@@H](CCS(C)(=O)=O)C(N)=O	0
COc1cccc(-c2cc(C3CCN(C(=O)Nc4ccccc4F)CC3)[nH]n2)c1	0
COc1ccc(CN2C[C@H]3CN(Cc4ccc([N+](=O)[O-])cc4)CCN3C2=O)cc1	0
COC(=O)[C@@H]1C[C@H](NC(=O)CSC23CC4CC(CC(C4)C2)C3)CN1C	0
Cc1cc2c(cc1C)NC(CC(=O)Nc1cccc(C)c1C)C(=O)N2 (stereo not drawn)	3.16µM
SMILES	Pf Dd2 inh
COc1ccc(CN(C)CC2CCN(CCc3ccc(F)cc3)CC2)cc1Cn1cccn1	10µM
CC(=O)Nc1ccc(CN2CCOC[C@H]2c2ncc(-c3cccc(Cl)c3)[nH]2)cc1	0
CNC(=O)c1cc(-c2ccc(OC)nc2)cc2c1OCCN2Cc1cccnc1	0
O=C(Cc1ccc(F)cc1)NCc1nnc2c(-c3nc(C4CC4)no3)cccn12	0
O=C(NCC1(COc2ccc(C(F)(F)F)cn2)C[C@@H](O)[C@@H](O)C1)C1CC1 (stereo partly drawn)	0
Cn1nc(C2CCN(C(=O)c3ccoc3)CC2)c2c1CCOC2	0[5.79 µM]
COc1ccc(N2CC(C(=O)N3CCC(C(=O)NCc4ccc(C(F)(F)F)cc4)C3)NC2=O)cc1 (stereo not drawn)	0
CC(C)Cc1cc(C[C@@H]2C[C@H](NC(=O)c3ccco3)C2(C)C)no1	0
C1=C(c2cc(-c3cccc4cn[nH]c34)cn3cncc23)CCOC1	0
COCCCNC(=O)C1CCN(Cc2cc3ccccc3n2Cc2ccccc2C)CC1	0
COC(=O)c1ccc2c(c1)nc1n2[C@@H](CNC2CCOCC2)COC1	0
CCOc1ccc(NC(=O)c2c(NC(=O)c3cccs3)sc3c2CCC(C(C)(C)C)C3)cc1 (stereo not drawn)	0
CC1CCCCN1C(=O)C(NC(=O)c1cccs1)C1CCN(C(=O)C2CCCC2)CC1 (stereo not drawn)	0
CC(C)(C)OC(=O)N1CCC(c2c(C(=O)NCCc3ccsc3)cnn2-c2ccccc2Cl)CC1	0
O=C(c1ccc(Cl)cc1)N1CC2(CCN(Cc3cccnc3)C2)Cc2ccccc21 (stereo not drawn)	8.91µM
COc1cccc(CN2CCCCCNC(=O)CC2c2ccccc2)c1OC (stereo not drawn)	11.2µM
Cn1ccnc1CN1CCCC12CCN(c1ccc(C(F)(F)F)cn1)CC2	0
O=C(c1cccc(F)c1F)N1CCOc2ccc(CN3CCN(c4ccccn4)CC3)cc2C1	0
Cc1cc2ncc(C(=O)N3CCC4(CC(=O)NC4=O)C3)c(=O)n2[nH]1 (stereo not drawn)	0
O=C(C[C@@H]1O[C@H](CNC(=O)c2ccccc2)[C@@H](O)[C@H]1O)NC1CC1	0
COc1ccc(NC(=O)c2ccc3c(=O)n4nc(Nc5ccccc5C)sc4nc3c2)cc1	0
COCCOC1CCN(S(=O)(=O)c2c(C)noc2C)CC1	0
O=C(c1cccnc1)N1CCC2(CC1)NCCc1c2[nH]c2ccccc12	0
COc1cc2nc(NCCc3cccc(C)c3)n3nc(-c4ccccc4)nc3c2cc1OC	0.5µM
CCN1CC2(CCC1=O)CCN(Cc1ccc(C(F)(F)F)c(F)c1)CC2	0
SMILES	Pf Dd2 inh
Cc1cn2nc(C(=O)N3CCC(NC(=O)Cc4ccccc4C)CC3)cc2c(=O)[nH]1	0
COCCNC(=O)c1nc(-c2ccc(F)cc2)c2ccccn12	0
COc1ccc(-c2noc(-c3cccn3CC(=O)Nc3cccc(C)c3)n2)cc1F	0
CCOC(=O)c1ccc(NC(=O)c2c(NCc3ccc(OC)c(OC)c3OC)sc3c2CCC(C)C3)cc1 (stereo not drawn)	10µM
C#CCNC(=O)CC[C@H]1CNC(=O)[C@@H]2[C@@H](CCN2Cc2ccc(O)cc2)N1C	0
CCN(CC)C(=O)c1sc2c(c1C)c(=O)n(-c1ccc(C)c(C)c1)c(=O)n2Cc1cc(=O)n2c(C)cccc2n1	0
COC(=O)c1ccccc1NC(=O)Cn1c(=O)nc(-c2ccccc2)c2cc(Cl)ccc21	0
O=C(c1ccccn1)N1CCC2(CC1)CC(Cc1ccccc1)CCO2 (stereo not drawn)	0
CCn1c(CN2CCCCC2)nc2cc(NC(=O)c3cccc([N+](=O)[O-])c3)ccc21	3.5µM
COc1ccc(OC)c(-n2nnc(-c3nc(-c4ccc5c(c4)OCO5)no3)c2C)c1	0
COc1ccc2[nH]cc(CCNC(=O)C3CCCCC(=O)N3Cc3ccccc3)c2c1 (stereo not drawn)	0
CN(Cc1cccnc1)C1CN(C(=O)c2ccc3ccccc3n2)C1	0
CCOC(=O)c1ccc(N2C(=O)c3n[nH]c(-c4ccco4)c3C2c2cccc(F)c2)cc1 (stereo not drawn)	10µM
CC1=C[C@@H](CN2CCN(C)CC2)[C@H](C(C)C)C[C@H]1Cc1nnc(-c2ccc(N(C)C)cc2)o1	3.98µM
c1ccc(CN2CCCC3(CC(c4ccccn4)=NO3)C2)cc1 (stereo not drawn)	0
O=C1CCN(S(=O)(=O)c2ccccc2)CCCN(S(=O)(=O)c2ccc3c(c2)CCC3)CCN1	3.5µM
OC[C@@H]1CN(Cc2ccco2)C[C@H]1c1ccccn1	0
CCOC(=O)c1c(C)oc2ncnc(Nc3ccc(OCC)cc3)c12	0
O=S(=O)(c1ccc(C(F)(F)F)cc1)N1CCCC1c1nncn1Cc1ccncc1 (stereo not drawn)	0
COC[C@@H]1CN(C(=O)c2ccc3[nH]ccc3c2)C[C@H]1c1ccncc1	0
